In the supplement of paper PMC6555819:

Columns and labels:
Test in all cases: PBM binding z-score (relative to random genomic background probes); higher = stronger binding; sequences stand for … in GC…GCGATTGACAGCGTAGAATGAAGG
[1] = tested on: PPARg:RXRa DBDmut IVT, anti-RXR (DBD mutation: RXRa K156A/R161A, NR concentration 270 nM, RXRa partner concentration 90 nM)
In short: (§1)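 The probes on custom Agilent 4×180K protein-binding microarrays were double-stranded, with 34-nt variable regions bearing direct-repeat seeds, single-nucleotide variants, half-site ablations and random human genomic background sequences. Incubation lasted 1 h with ligand-free nuclear receptor dimers in PBS pH 7.4, 2% milk, 0.02% Triton X-100, 1 mM DTT, 0.2 mg/mL BSA and 0.4 mg/ml salmon testes DNA. Antibodies against each partner (one per run) detected bound dimers, and fluorescence scans were regression-normalized. Binding z-scores take the random background probes as reference.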

[2] = tested on: PPARg:RXRa IVT, anti-PPARg (NR concentration 270 nM, RXRa partner concentration 90 nM)
In short: as §1

[3] = tested on: PPARg DBDmut:RXRa IVT, anti-PPARg (DBD mutation: PPARg1 K132A/R137A, NR concentration 270 nM, RXRa partner concentration 90 nM)
In short: as §1

[4] = tested on: PPARg DBDmut IVT, anti-PPARg (DBD mutation: PPARg1 K132A/R137A, NR concentration 270 nM)
In short: as §1

[5] = tested on: PPARg homodimer (NR concentration 180 nM)
In short: as §1

[6] = tested on: PXR:RXRa (NR concentration 270 nM, RXRa partner concentration 90 nM)
In short: as §1

[7] = tested on: PXR homodimer (NR concentration 270 nM)
In short: as §1

[8] = tested on: RARa:RXR (NR concentration 270 nM, RXRa partner concentration 90 nM)
In short: as §1

[9] = tested on: RARa homodimer (NR concentration 270 nM)
In short: as §1

[10] = tested on: RARb:RXRa (NR concentration 270 nM, RXRa partner concentration 90 nM)
In short: as §1

[11] = tested on: RARb homodimer (NR concentration 270 nM)
In short: as §1

[12] = tested on: RARg:RXRa (NR concentration 270 nM, RXRa partner concentration 90 nM)
In short: as §1

[13] = tested on: RARg homodimer (NR concentration 270 nM)
In short: as §1

[14] = tested on: RXRa DBDmut IVT, anti-RXR (DBD mutation: RXRa K156A/R161A, NR concentration 90 nM)
In short: as §1

[15] = tested on: RXRa homodimer (NR concentration 180 nM)
In short: as §1

[16] = tested on: THRa:RXRa (NR concentration 90 nM, RXRa partner concentration 90 nM)
In short: as §1

[17] = tested on: THRa homodimer (NR concentration 90 nM)
In short: as §1

[18] = tested on: VDR:RXRa (NR concentration 270 nM, RXRa partner concentration 90 nM)
In short: as §1

[19] = tested on: VDR homodimer (NR concentration 270 nM)
In short: as §1

| Sequence | PBM binding z-score [1] | PBM binding z-score [2] | PBM binding z-score [3] | PBM binding z-score [4] | PBM binding z-score [5] | PBM binding z-score [6] | PBM binding z-score [7] | PBM binding z-score [8] | PBM binding z-score [9] | PBM binding z-score [10] | PBM binding z-score [11] | PBM binding z-score [12] | PBM binding z-score [13] | PBM binding z-score [14] | PBM binding z-score [15] | PBM binding z-score [16] | PBM binding z-score [17] | PBM binding z-score [18] | PBM binding z-score [19] |
| --- | --- | --- | --- | --- | --- | --- | --- | --- | --- | --- | --- | --- | --- | --- | --- | --- | --- | --- | --- |
| TCGAGTAGGTTGGTCGGGGCATTCAGCCAACATA | 0.51 | -0.219 | -0.384 | -1.1 | -0.0818 | 0.102 | -0.155 | 0.0862 | -0.932 | 0.117 | 0.0867 | -0.467 | -0.483 | -0.0758 | -0.429 | 0.33 | 0.0385 | 0.314 | 0.0879 |
| GCTGCTAGGTCACCTGATGGTCAGCTAAAGCTCG | 4.7 | 4.09 | 0.447 | 0.446 | 1.57 | 1.2 | -0.963 | 2.67 | -0.925 | 3.86 | 3.33 | 4.88 | 5.27 | 1.18 | 2.64 | 3 | 1.57 | 1.31 | -0.0693 |
| CCTGCTAGGTCATAGTCAGCTAATCTACAGTATG | 3.96 | 3.31 | 0.51 | 0.574 | 1.15 | 1.16 | -0.0222 | 1.73 | 0.243 | 3.54 | 2.32 | 3.3 | 3.57 | 2.08 | 2.13 | 2.62 | 0.766 | 1.28 | 0.519 |
| CGTCCAAGGCCAAGGTCAGTGAAAGAGACTCGAA | 0.486 | 0.991 | -1.04 | -1.54 | 1.05 | 1.53 | 0.261 | 2.04 | 0.342 | 3.58 | 3.42 | 2.86 | 3.7 | 1.31 | 1.83 | 2.87 | 1.51 | 1.15 | 0.947 |
| GCTAGCAGGCCATTTCGGTCACTCAATGACGGGC | 0.656 | 0.325 | -0.625 | -0.867 | -0.364 | -0.577 | -0.577 | -0.28 | -1.42 | 1.07 | 1.03 | 0.276 | 0.793 | 0.0509 | -0.116 | 0.245 | -0.53 | -0.644 | -0.487 |
| TTACCACGGTGAGCTGAGGTCGTTGATCCAACTC | -0.205 | 0.363 | -0.296 | -0.157 | -0.455 | 2.07 | 0.241 | 1.07 | -0.639 | 0.544 | 0.63 | 0.212 | -0.116 | -0.00262 | 0.759 | 3.24 | 1.31 | 1.57 | 1.64 |
| AGAATGATGTTATTAAGATCAGGGAATTGCGGTC | -0.219 | 0.135 | 0.648 | 0.441 | 0.197 | -0.0155 | -0.0811 | 0.136 | 0.841 | -0.333 | -0.502 | 0.0118 | 0.00602 | -0.521 | 0.203 | 0.093 | -0.511 | 0.0323 | -0.127 |
| CCAGACAGGTGAGATGGTAACTCAGCCTCGATTA | 0.95 | 0.00345 | -0.391 | -0.721 | 0.16 | -0.343 | 0.189 | -0.347 | 0.738 | 0.229 | 0.103 | 0.164 | 0.225 | -0.124 | -0.0452 | -0.143 | 0.146 | -0.293 | 0.202 |
| ATCTCTAGGTAGCAAGTTCAGTGAAAGAGAGGAC | 0.208 | 0.604 | 0.0162 | 0.501 | 0.437 | 1.22 | 1.35 | 0.324 | 0.221 | 0.981 | 1.48 | 0.743 | 0.963 | 0.543 | 0.352 | 0.972 | 0.46 | 1.35 | 2.36 |
| ATATGTAGGTTACATCCGGGTCAATCAGGCTATG | 6.83 | 7.41 | 2.24 | 2 | 1.63 | 2.93 | 0.984 | 3.51 | 0.955 | 2.32 | 3.12 | 3.95 | 2.2 | 0.665 | 3.37 | 3.8 | 2.33 | – | 1.72 |
| CCTACTGGGCCATTCAGAGGTCATTTATCATATG | 3.98 | 4.38 | 1.61 | 0.342 | 2.27 | 4.91 | 2.24 | 4.44 | 0.704 | 2.79 | 3.73 | 3.91 | 2.73 | 1.47 | 3.27 | 3.12 | 1.45 | – | 4.04 |
| TAGCCTAGGTCATTGGGCCAGTATGGTACGCATC | 2.56 | 3.68 | 0.116 | 0.266 | 1.26 | 1.38 | -0.75 | 2.07 | -0.00791 | 3.44 | 2.8 | 3.75 | 3.81 | 1.46 | 2.73 | 2.81 | 0.583 | – | 0.715 |
| CGTCAAAGTTCACGGTAACGTAACAGAAAGCAGC | 0.827 | 2.31 | 0.983 | 0.91 | 2.72 | 4.93 | 2.72 | 4.67 | 1.67 | 5.25 | 4.26 | 6.31 | 7.19 | 4.62 | 6.17 | 2.38 | -0.36 | – | 4.02 |
| ACTAGTTGGTCGGCTGAGGTCACACACAATTCGG | 0.828 | 2.09 | 0.508 | 0.979 | 2.33 | 5 | 2.11 | 4.72 | 1.23 | 3.08 | 4.05 | 3.76 | 3.25 | 1.12 | 4.19 | 4.77 | 5.24 | – | 3.84 |
| CCTACTGGGCCAAGGTCATTGTTCAGTCAAAGCA | 3.1 | 4.53 | 1.57 | -0.159 | 3.54 | 3.62 | 1.49 | 3.79 | -0.126 | 3.25 | 3.27 | 3.46 | 2.71 | 1.59 | 2.91 | 3.45 | 2.72 | – | 3.17 |
